Compound activity as filed in PubChem BioAssay.
Shown are actives, neighbours in structure and some others; about 5.7% of the full set was active somewhere.
DAX1 inh-1: inhibitors of human orphan nuclear receptor DAX1 (NR0B1) | P51843 | 340,000 tested, 0.99% active | inhibition, % at 6.75 µM | HEK293 Gal4-DAX1 luciferase reporter, luminescence;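 active = inhibition above the mean over all tested compounds plus 3 SD, cut at about 4.2% in these data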;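 also: 0% = DAX1-transfected cells with DMSO and 100% = empty-vector control cells with DMSO; inhibition shows as a rise in luminescence from relieved DAX1 repression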
AHR activator: human AHR activation. P35869. AHR-responsive luciferase reporter cells, luminescence. AID 2796. 320,000 tested, 2.5% active. activation, % at 5 µM; in the data active = activation above about 47%;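 also: 0% = vehicle wells and 100% = reference agonist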
Target sequence (P35869 whole entry, looked up): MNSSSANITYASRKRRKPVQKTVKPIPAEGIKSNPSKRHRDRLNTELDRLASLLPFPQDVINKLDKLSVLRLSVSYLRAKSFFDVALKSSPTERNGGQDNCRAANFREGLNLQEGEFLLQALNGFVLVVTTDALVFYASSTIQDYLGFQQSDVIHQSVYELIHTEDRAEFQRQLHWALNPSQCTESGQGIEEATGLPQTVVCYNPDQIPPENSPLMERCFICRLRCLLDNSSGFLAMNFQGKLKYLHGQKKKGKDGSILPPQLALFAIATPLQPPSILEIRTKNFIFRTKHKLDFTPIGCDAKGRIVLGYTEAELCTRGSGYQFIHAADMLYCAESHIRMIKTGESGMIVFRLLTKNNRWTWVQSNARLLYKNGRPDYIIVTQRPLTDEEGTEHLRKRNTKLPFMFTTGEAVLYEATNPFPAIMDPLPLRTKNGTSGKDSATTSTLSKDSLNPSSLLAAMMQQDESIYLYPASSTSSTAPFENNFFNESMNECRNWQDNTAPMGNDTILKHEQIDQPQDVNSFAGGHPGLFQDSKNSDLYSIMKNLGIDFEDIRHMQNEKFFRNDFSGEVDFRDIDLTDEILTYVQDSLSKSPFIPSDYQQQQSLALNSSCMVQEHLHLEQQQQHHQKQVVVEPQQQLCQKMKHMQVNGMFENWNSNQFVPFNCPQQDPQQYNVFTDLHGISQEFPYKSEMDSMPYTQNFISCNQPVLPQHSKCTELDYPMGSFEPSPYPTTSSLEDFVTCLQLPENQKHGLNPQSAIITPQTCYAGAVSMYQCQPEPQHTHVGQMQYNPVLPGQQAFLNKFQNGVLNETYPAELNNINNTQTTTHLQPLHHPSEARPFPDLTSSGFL
ssDAF-12 act: activators of S. stercoralis DAF-12 nuclear receptor; HEK293 ssDAF-12/GRIP1 lit1-tk-luc reporter, luminescence; % of 3 µM dafachronic acid response; activation, % at 6.8 µM; 370,000 tested, 1% active;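 active = activation above the mean over all tested compounds plus 3 SD, cut at about 0.9% in these data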;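 also: 0% = DMSO-only wells and 100% = 3 µM delta7-dafachronic acid wells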
hcDAF-12 act: activators of H. contortus DAF-12 nuclear receptor. HEK293 hcDAF-12 lit1-tk-luc reporter, luminescence; 0% DMSO, 100% Δ7-dafachronic acid. activation, % at 6.8 µM. 370,000 tested, 1.4% active. AID 652067;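 active = activation above the mean of all tested compounds plus 3 SD, cut at about 5.5% in these data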;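 also: 100% = response to 3 µM Δ7-dafachronic acid high control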
DAX1 inh-2: inhibitors of DAX1 repression of SF-1 activated StAR promoter; 370,000 tested, 1.1% active; inhibition, % at 6.8 µM; HEK293T StAR-luciferase reporter, SF-1/DAX-1 repression relief;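 active = inhibition above the mean over all tested compounds plus 3 SD, cut at about 3.6% in these data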;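 also: 0% = DAX-1 cells with DMSO and 100% = cells lacking DAX-1 with DMSO; higher inhibition means more luminescence from relief of DAX-1 repression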
hgDAF-12 ag: hgDAF-12 agonism, primary luciferase screen. HEK293 GAL4-hgDAF12 UAS-luciferase reporter, agonist luminescence; normalized to butyrate control. activation, % at 6.8 µM. 370,000 tested, 1.8% active. AID 687014;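 active = activation above a cutoff set at the mean of all screened compounds plus 3 SD, cut at about 10% in these data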;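 also: 0% = DMSO wells and 100% = sodium butyrate wells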
* = called active by the depositor; . = not tested or not shown.

SMILES	DAX1 inh-1	AHR activator	ssDAF-12 act	hcDAF-12 act	DAX1 inh-2	hgDAF-12 ag
CCOC(=O)C1=C[C@]2(CC)CCCN3CCc4c(n1c1ccccc41)[C@@H]32	0.5	9.4	-1.0	1.6	-1.6	1.2
COc1ccc(CNC(=O)N2CCN(c3ccccc3OC)CC2)cc1	2.0	0.2	-0.9	-1.8	0.1	-1.3
COc1cc2c(cc1OC)C(C)N(C(=O)C1=NN(c3cccc(C)c3)C(=O)CC1)CC2 (stereo not drawn)	-0.4	5.9	-1.1	-1.1	-0.9	-1.3
CCCc1cc(C(=O)NCc2cccnc2)no1	0.6	6.2	-1.0	5.8*	0.5	3.4
COc1ccc(C(=O)Nc2c(N)nc(SCC(=O)NCC3CCCO3)[nH]c2=O)cc1 (stereo not drawn)	1.8	1.6	-0.7	1.4	0.2	1.1
O=C(Nc1ccc2ncccc2c1)c1ccccc1Cl	1.1	8.8	-0.7	-0.2	-0.3	-0.2
O=C(c1ccc2c(=O)n3c(nc2c1)CCC3)N1CCCSC1=Nc1ccccc1	-1.9	-2.1	-0.8	0.7	-0.2	-0.4
CN(C)S(=O)(=O)c1cccc(NC(=O)CO/N=C(\N)c2ccccc2)c1	-0.1	4.7	-0.7	0.2	1.5	0.1
COc1ccccc1N1C(=O)N(C(C)=O)C2C1Nc1ccccc1N2C (stereo not drawn)	-0.3	60.1*	-0.6	0.2	-1.5	-3.2
CC(=NNC(=O)c1ccc(NS(=O)(=O)c2cccs2)cc1)c1ccc(OCC(N)=O)cc1	0.7	4.9	-0.5	0.1	2.9	5.3
Cc1ccc2oc(C(=O)Nc3nnc(CC(C)C)s3)c(C)c2c1	0.4	-4.4	-1.2	-1.7	-0.3	0.2
CC(SCc1ccccc1)C(=O)Nc1ccccc1 (stereo not drawn)	1.5	0.3	-1.4	-1.7	-0.3	-0.7
COc1ccc(-c2nnc(Nc3nc4c(OC)cccc4s3)o2)cc1	-0.3	75.1*	0.1	3.7	0.4	1.7
CCOC(=O)[C@@H]1CSCCS(=O)(=O)N1C(=O)[C@H](C)NC(=O)OC(C)(C)C	.	.	-0.4	0.5	-0.7	2.2
O=C(CSc1nnc(COc2ccccc2)n1-c1ccc(Cl)cc1)Nc1ccccc1-c1ccccc1	.	.	-1.2	-2.2	-1.4	-0.4
O=C(COc1ccc2c(c1)oc(=O)c1ccccc12)NC(Cc1ccc(Cl)cc1)C(=O)O (stereo not drawn)	1.2	1.4	-1.3	-0.3	0.1	-0.1
O=C(Nc1ccc(S(=O)(=O)Nc2nccs2)cc1)C1=NN(c2ccccc2)C(=O)CC1	0.5	23.5	1.2*	3.9	1.0	-1.1
O=C(O)C1C2CCC(C2)C1C(=O)NCCc1cccc(Cl)c1 (stereo not drawn)	0.0	3.2	-1.0	-1.3	0.3	1.2
O=C1C(=O)c2c(C(=O)c3ccccc3)coc2-c2ccccc21	0.2	51.5*	-1.0	-0.7	-1.0	6.8
CCOn1c(=O)c(-c2cccc3ccccc23)[n+]([O-])c2ccccc21	-0.9	8.8	-0.8	2.7	-0.3	-2.1
O=C(CSc1nnc(-c2cccs2)n1-c1cccc(Cl)c1)c1cccc2c1OCCO2	6.1*	-0.2	-0.5	-1.0	-0.1	0.8
CCOc1ccc(C2C=C(c3ccc(F)cc3)Nc3ncnn32)cc1 (stereo not drawn)	0.1	62.7*	-0.5	2.5	0.7	4.1
CCCNC(=O)C(=O)Nc1ccc(N(C)C)cc1	2.5	67.6*	-0.6	1.2	1.9	5.3
Cc1nc2c(N=Nc3ccccc3F)c(N)nn2c(N)c1C#N	1.1	59.6*	0.0	3.3	-0.9	4.3
Cc1ccc(S(=O)(=O)N2CCCN(C(=O)c3cc4ccccc4[nH]3)CC2)cc1	0.9	62.4*	0.0	5.8*	-0.3	4.4
SMILES	DAX1 inh-1	AHR activator	ssDAF-12 act	hcDAF-12 act	DAX1 inh-2	hgDAF-12 ag
C=CCN=C(NC#N)SC	1.4	-2.1	-0.9	-2.0	1.0	1.7
CCN(CC)CCNC(=O)c1cc2c(-c3ccc(Cl)cc3)nn(C)c2s1	2.3	52.9*	0.2	9.7*	2.3	2.8
COCCNc1nc2cc(-c3ccc(F)cc3)sc2c(=O)n1C	.	.	-1.4	-1.0	-0.7	11.7*
CCn1c(SCC(=O)c2cc(OC)ccc2OC)nnc1C(C)C	1.6	5.2	1.2*	2.8	0.7	2.6
Cc1ccccc1CSCCNC(=O)COc1ccc(Cl)cc1	6.6*	-1.4	-0.6	-0.8	-0.5	1.5
Cc1ccccc1CNC(=O)C(=O)NCCC1CCCCN1S(=O)(=O)c1cccs1 (stereo not drawn)	-0.1	6.3	-0.3	-2.2	-2.8	-1.9
COc1ccc(C)cc1NC(=O)C(OC(=O)CNC(=O)c1cc(C)cc(C)c1)c1ccccc1 (stereo not drawn)	-0.9	67.4*	-1.6	-0.7	0.2	1.0
